The list is not random: actives were taken first. Their share in the collection is about 2.1%.
Abeta rescue = qHTS for compounds that reverse cellular toxicity of Amyloid beta (A-beta) peptide in yeast: Primary Screen. AID 1347071, 2019. Potency, µM (doses to about 46.1 µM), usual class: activators. actives 0.063% (n = 410,000). yeast expressing A-beta42, growth rescue, OD600, 48 h; response scale: 0% DMSO, 100% iron-clioquinol control; further: nearly all actives have a fitted effect of over 55% in size
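Growth rescue measured by 600 nm absorbance after 48 h yeast culture at 30 C with compound. Values normalized between DMSO and an equimolar ferric chloride plus clioquinol control.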
FUS yeast rescue = qHTS for Suppressors of FUS Proteinopathy: Primary screen using FUS-linked yeast assay | S. cerevisiae FUS-expressing, growth rescue, OD600, 24 h | Potency, µM (titrated, usually from 76.6 µM), actives largely listed as activators | actives 0.24% (n = 390,000); further: nearly all actives have a fitted effect of over 55% in size
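Absorbance at 600 nm, taken 24hr after compound addition, measured rescue of FUS-yeast growth at 30C. Induction used 2% galactose with seeding at OD 0.005. Controls: CP55940 from 92uM final, DMSO only.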
aSyn yeast inh = qHTS of alpha-syn Inhibitors. Yeast expressing alpha-synuclein, growth rescue, BacTiter-Glo, 24 h. actives 0.14% (n = 370,000). Potency, µM (titrated, usually from 46.1 µM), hits mostly activators; further: nearly all actives have a fitted effect of over 65% in size
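Rescue of yeast growth: cells expressing toxic alpha-synuclein, induced in galactose at OD600 0.02, incubated with compound 24 h at 30 C. ATP luminescence quantified growth; inhibitors of toxicity appear as activators.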
TDP43 rescue = qHTS of TDP-43 Inhibitors; TDP-43 expressing yeast growth rescue, BacTiter-Glo, 24 h; Potency, µM (doses to about 46.1 µM), most hits filed as activators; actives 1.8% (n = 410,000); AID 652104, 2013; further: nearly all actives have a fitted effect of over 50% in size
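In this qHTS, compounds that restore growth of yeast expressing TDP-43 appear as activators. Cells (OD600=0.02, galactose medium, raffinose-pregrown) are incubated with compound 24 hr at 30 deg C and growth is quantified by BacTiter-Glo.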
PTAP TSG101 blk = qHTS Assay for Iinhibitors of HIV-1 Budding by Blocking the Interaction of PTAP/TSG101; Tumor susceptibility gene 101 protein (Homo sapiens), Q99816; Fluorescence polarization, FITC-PTAP peptide / Tsg101 binding; Potency, µM (series often up to 115 µM), most hits filed as inhibitors; 340,000 tested, under 10 active; active means well fitted inhibition curve with a large enough effect in the main read-out, with a control signal flat, not every such curve was filed as active; inconclusive means small, poorly fitted or top-dose-only effect, or effect the other way, or a change in a side signal; inactive means no such curve, though single readings can be large or run the other way
Target sequence (Q99816 whole entry, looked up): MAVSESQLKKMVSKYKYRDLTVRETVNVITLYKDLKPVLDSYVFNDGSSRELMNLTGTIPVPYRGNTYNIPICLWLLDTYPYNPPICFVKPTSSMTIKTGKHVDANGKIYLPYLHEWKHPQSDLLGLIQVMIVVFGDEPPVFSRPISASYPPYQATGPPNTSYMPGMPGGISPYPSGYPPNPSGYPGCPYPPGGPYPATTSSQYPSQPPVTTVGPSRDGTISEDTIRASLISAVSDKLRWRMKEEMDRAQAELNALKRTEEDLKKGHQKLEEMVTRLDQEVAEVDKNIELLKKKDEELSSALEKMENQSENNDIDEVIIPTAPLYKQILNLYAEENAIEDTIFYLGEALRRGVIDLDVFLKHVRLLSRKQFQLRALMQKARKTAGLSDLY
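Tsg101 binding domain (10 uM final) was mixed with compound and a FITC-labeled PTAP peptide (50 nM final) in HEPES pH 7.5 buffer with NaCl, Tween 20, EDTA and TCEP; fluorescence polarization was read after 20 min at r.t.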
Each line names hits and unclear results; the compound was inactive in the other large screens. Unless noted, the call rests on the fitted dose curve; in most records, active means well fitted curve in the direction sought with a large enough effect; inconclusive means small, poorly fitted or top-dose-only effect, or another doubt; inactive means no such curve, though single readings can be large; an effect the other way counts as inactive or inconclusive.

O=C(NNC(=O)c1ccc(Cl)cc1Cl)c1csc(-c2cccnc2)n1	none
Clc1cccc2sc(N3CCCC3)nc12	TDP43 rescue 12.6µM
CN(C)c1nc2sc3c(c2c(=O)n1C)CC(C)(C)OC3	none
CC1(C(=O)NS(=O)(=O)c2ccc(Cl)cc2)CCN1C(=O)C1(c2ccc(Cl)cc2)CCC1 (configuration not stated)	FUS yeast rescue inconclusive, TDP43 rescue 20µM (no result: PTAP TSG101 blk)
CCn1cc2nc(SCc3ccccc3Cl)n(Cc3ccc(OC)cc3)c(=O)c2n1	FUS yeast rescue inconclusive (no result: aSyn yeast inh, PTAP TSG101 blk)
Oc1c(N=Nc2nn[nH]n2)ccc2ccccc12	FUS yeast rescue inconclusive, TDP43 rescue 35.5µM (no result: PTAP TSG101 blk)
CCOc1ccc(Br)cc1CNCCSc1nnnn1-c1ccccc1	none (no result: aSyn yeast inh, PTAP TSG101 blk)
Clc1ccc2c(Cl)cc[n+](CCC3CCCCC3)c2c1	none (no result: Abeta rescue, FUS yeast rescue, TDP43 rescue, PTAP TSG101 blk)
CCN1C(=O)C(Cc2nc3ccccc3c(=O)n2C)c2cc(C)ccc21 (configuration not stated)	none (no result: aSyn yeast inh, PTAP TSG101 blk)
C#CCOCCOCCOCCNc1nc(N2CCN(C(=O)CCCCCCCCCCNC(=O)Cn3cc(C[C@@H](C)O)nn3)CC2)nc(N2CCN(C(=O)CCCCCCCCCCNC(=O)[C@H](CCCCN)n3cc(C[C@@H](C)CC)nn3)CC2)n1	FUS yeast rescue 10µM
O=S(=O)(NCC(c1ccccc1)N1CCc2ccccc21)c1ccc(Cl)cc1 (configuration not stated)	FUS yeast rescue inconclusive (no result: aSyn yeast inh, PTAP TSG101 blk)
CC(C)CN1C(=O)C[C@]2(C(=O)N(C)c3ccc(NS(=O)(=O)C4CC4)cc32)C1c1ccccc1 (some centres not stated)	none (no result: Abeta rescue, aSyn yeast inh, TDP43 rescue, PTAP TSG101 blk)
COc1ccc(NC(=O)C(C2CC2)n2c(=O)c(-c3ccccc3)nc3ccccc32)cc1 (configuration not stated)	TDP43 rescue 20µM (no result: PTAP TSG101 blk)
Cc1nc2ccccc2nc1-c1csc(-c2ccccc2)n1	none (no result: Abeta rescue, FUS yeast rescue, TDP43 rescue, PTAP TSG101 blk)
Nc1ncnc2c1ncn2[C@H]1CC[C@@H](CO)O1	TDP43 rescue 12.6µM
COc1ccc(N2C(=O)CC(N3CCC(O)(c4cccc(C(F)(F)F)c4)CC3)C2=O)cc1 (configuration not stated)	TDP43 rescue 17.8µM
CCOC(=O)C1=CCC(c2ccc(Cl)cc2)N(S(=O)(=O)c2ccc(C)cc2)C1 (configuration not stated)	FUS yeast rescue inconclusive (no result: PTAP TSG101 blk)
CCOc1ccc(-c2cc(C(=O)NCCc3ccccc3)c3c(-c4ccc(C)cc4)[nH]nc3n2)cc1	none (no result: aSyn yeast inh, PTAP TSG101 blk)
Cc1cccc(Cn2nnc3c(=O)[nH]c(C4CCCN(C(=O)c5ccc(C(C)(C)C)cc5)C4)nc32)c1 (configuration not stated)	FUS yeast rescue 22µM (no result: aSyn yeast inh, PTAP TSG101 blk)
Cc1cccc2cc(CN(Cc3ccccc3)Cc3nnnn3Cc3ccccc3)c(=O)[nH]c12	none (no result: Abeta rescue, FUS yeast rescue, TDP43 rescue, PTAP TSG101 blk)
CCN(CC)c1c([N+](=O)[O-])c(=O)n(C)c2ccccc12	none
Cc1cccc(N2CCN(S(=O)(=O)c3cccc4nonc34)CC2)c1C	TDP43 rescue 28µM (no result: FUS yeast rescue)
O=C(Cc1ccc(Cl)cc1)N1CCN(c2ccc(F)cc2)CC1	none
c1coc(-c2nc3cc4ccccc4cc3nc2-c2ccco2)c1	none (no result: Abeta rescue, FUS yeast rescue, TDP43 rescue, PTAP TSG101 blk)
COc1cc(Cl)c(C)cc1NC(=O)Cn1cnc2sc(C)c(S(=O)(=O)N3CCCCC3)c2c1=O	none (no result: aSyn yeast inh, PTAP TSG101 blk)
Cc1cnn(C(=S)NCCc2ccccc2)c1	TDP43 rescue 11.2µM
COc1ccc(-c2nc(CSCC(=O)N3CCN(c4cccc(C)c4C)CC3)c(C)o2)cc1OC	FUS yeast rescue 25µM, TDP43 rescue inconclusive (no result: aSyn yeast inh, PTAP TSG101 blk)
CCCCOc1ccc(CC(=O)N(C)OC)cc1	none (no result: Abeta rescue, FUS yeast rescue, TDP43 rescue, PTAP TSG101 blk)
CCc1cc(C(=O)N2CCN(S(=O)(=O)c3ccccc3F)CC2)sc1C	TDP43 rescue 22µM
COc1ccc(-c2nc(CCNC(=O)c3ccccc3)cs2)cc1OC	TDP43 rescue inconclusive (no result: aSyn yeast inh, PTAP TSG101 blk)
Cc1cc(N/N=C/c2ccc(F)cc2)nc(-n2nc(C)cc2C)n1	Abeta rescue 13µM
CC(C)(C)c1csc(NC(=O)C2COc3ccccc3O2)n1 (configuration not stated)	none
COc1ccc(Cl)cc1-c1cc(C(=O)NCC2CCCCC2)[nH]n1	TDP43 rescue inconclusive (no result: PTAP TSG101 blk)

Source: PubChem
